# This is a sample that favours compounds with a hit; in the whole collection about 4.8% have one here.
# Wee1 degr inh – human Wee1 degradation inhibition, primary screen; HeLa Luc-Wee1K328M stability, luciferase luminescence; 100% = proteasome inhibitor MG132 effect; reporter increase, % at 5 µM; 220,000 tested, 1.2% active;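 active = activation above the mean of all tested compounds plus 3 SD, set per screening run, cut at about 8.8% in these data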;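 also: cells exposed to compound for 20 h before luminescence read; 0% = DMSO alone and 100% = MG132 at 30 µM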
# Target sequence (P30291 whole entry K328M): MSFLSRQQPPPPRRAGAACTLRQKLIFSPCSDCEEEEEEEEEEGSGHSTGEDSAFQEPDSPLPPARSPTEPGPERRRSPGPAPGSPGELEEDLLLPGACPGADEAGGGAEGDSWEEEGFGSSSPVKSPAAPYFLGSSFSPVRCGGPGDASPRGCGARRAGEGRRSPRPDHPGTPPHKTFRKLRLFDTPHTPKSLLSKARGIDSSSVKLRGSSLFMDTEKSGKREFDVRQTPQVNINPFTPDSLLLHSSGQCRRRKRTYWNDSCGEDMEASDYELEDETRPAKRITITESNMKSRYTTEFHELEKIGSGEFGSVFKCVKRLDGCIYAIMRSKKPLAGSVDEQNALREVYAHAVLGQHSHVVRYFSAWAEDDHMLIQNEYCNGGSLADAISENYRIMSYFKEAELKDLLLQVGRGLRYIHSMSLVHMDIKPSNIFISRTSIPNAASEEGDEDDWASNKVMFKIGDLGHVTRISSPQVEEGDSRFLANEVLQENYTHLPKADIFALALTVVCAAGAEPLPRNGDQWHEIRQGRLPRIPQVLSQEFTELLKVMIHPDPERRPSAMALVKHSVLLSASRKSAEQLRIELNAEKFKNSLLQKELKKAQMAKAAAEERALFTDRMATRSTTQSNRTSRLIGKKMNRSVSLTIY
# NF-kB neuron act – NF-kB expression increase, human neuronal cells; AID 1239; fold change at 12.5 µM; 190,000 tested, 1.6% active; NF-kB reporter expression; active compounds read high; in the data active = fold change above about 3.3
# APP 5'UTR act – APP 5'UTR luciferase reporter activation; 190,000 tested, 1% active; SH-SY5Y APP 5'UTR luciferase reporter, luminescence; zero percent = DMSO vehicle wells; activation, % at 2 µM;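 active = activation above a set limit, based on mean plus 3 SD of controls, cut at about 140% in these data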
# STAT1 act – activators of IFN-gamma induced STAT1 signaling; 200,000 tested, 2.6% active; activation (% of control), % at 5.5 µM; AID 932; NIH 3T3 STAT1-luciferase reporter, luminescence; 100% = IFN-gamma alone, no compound;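 active = activation above the screen-wide mean activation plus 3 SD, cut at about 130% in these data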;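 also: raw ratio to IFN-gamma control signal so 100% means no change and 0% no light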
# APP transl inh – APP translation inhibition; SH-SY5Y APP 5'UTR-luciferase reporter, luminescence; inhibition, % at 2 µM; 190,000 tested, 0.82% active; AID 1285;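 active = inhibition above a set limit, derived from the sample mean plus 3 SD, cut at about 45% in these data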
# Hsp70 activator – Hsp70 transcriptional activation, primary screen; HeLa Hsp70 promoter luciferase reporter, luminescence; scaled: vehicle 0, proteasome-inhibitor control 100%; activation, % at 10 µM; 200,000 tested, 0.04% active;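 active = activation above the mean across all tested compounds plus 3 SD, cutoff set per campaign, cut at about 5.5% in these data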;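 also: 100% = MG132 at 30 µM as the positive control and 0% = DMSO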
# Wee1 degr conf – human Wee1 degradation inhibition, confirmation; HeLa Luc-Wee1K328M degradation, luminescence; vehicle 0%, proteasome-blocked wells 100%; shares compounds with Wee1 degr inh; activation, % at 5 µM; 1,100 tested, 4% active; AID 1410; in the data active = activation above about 8.9%
# Numbers without * were called inactive; nt = no result shown.
SMILES,Wee1 degr inh,NF-kB neuron act,APP 5'UTR act,STAT1 act,APP transl inh,Hsp70 activator,Wee1 degr conf
N#Cc1ccc(-c2csc(NC3=NCCCCC3)n2)cc1,14.9*,1.62,10.3,126.6,-10.4,0.1,1.5
O=C(Cc1ccc(Cl)cc1)Nc1ccc(S(=O)(=O)Nc2cnc3ccccc3n2)cc1,11.5*,1.03,-8.3,99.8,8.3,-0.4,0.8
CC1(C)CC(=O)C2=C(C1)N(c1ccc(F)cc1)C(=O)CC2c1ccccc1 (centres undefined),0.0,0.96,9.9,95.5,-9.9,-0.7,nt
Cc1cccc(C(=O)NCC(=O)OCC(=O)N2CCc3ccccc32)c1,13.3*,1.05,-1.9,98.5,1.9,-0.1,0.0
CN(Cc1c(F)cccc1Cl)c1ccc(S(=O)(=O)N2CCOCC2)cn1,12.3*,1.33,0.0,97.4,0.0,0.3,3.2
CC(C)N(c1ccccc1)c1ccc(NC(=O)COC(=O)CCN2C(=O)c3cccc([N+](=O)[O-])c3C2=O)cc1,19.6*,1.23,-5.2,102.4,5.2,-0.3,-0.8
COc1ccccc1OCC(=O)NCC1CCCCC1,0.8,1.28,12.9,107.7,-12.9,0.1,nt
OCCN(CCO)c1ncnc2c1sc1nc(N3CCOCC3)c3c(c12)CCCC3,13.9*,0.47,0.0,97.1,0.0,-0.3,1.3
O=C(NC1CCN(Cc2nnnn2CCc2ccccc2)CC1)c1ccccc1F,11.9*,1.45,-0.7,112.4,0.7,-0.3,-1.4
COc1cccc2cc(C(C)N(CCCN3CCOCC3)C(=S)Nc3cccc(C)c3C)oc12 (centres undefined),-0.1,1.11,7.4,96.3,-7.4,-0.2,nt
CCOc1ccccc1NC(=O)Nc1cnccn1,16.7*,1.47,7.5,107.6,-7.5,-0.2,2.3
On1onc2c3cc(-c4ccccc4)nc3ccc21,38.7*,2.31,-60.8,115.2,60.8*,0.3,30.5*
CCOC(=O)c1sc(NC(=O)CNC(=O)Cn2cnc3sc(C)c(C)c3c2=O)nc1C,11.1*,1.13,13.7,104.0,-13.7,0.0,-2.1
CCOc1ccc(-c2cc(CCCC(=O)NCCC(C)C)no2)cc1,0.2,1.48,-12.7,109.4,12.7,0.0,nt
O=C(O)c1ccc(-c2ccccn2)s1,8.5,1.44,-10.2,118.2,10.2,0.2,nt
COc1cccc(C(=O)COc2ccccc2N2C(=O)C3C4C=CC(C4)C3C2=O)c1 (centres undefined),0.8,1.3,-7.2,98.4,7.2,0.1,nt
CC1CCCCC1NC(=O)COC(=O)c1c2c(nc3ccccc13)/C(=C/c1ccco1)CC2 (centres undefined),11.3*,0.76,4.8,103.9,-4.8,-0.4,-0.5
O=C(Nc1ccc(S(=O)(=O)Nc2nccs2)cc1)c1cnc(Cl)c(Cl)c1,19.0*,nt,nt,nt,nt,nt,0.5
CCOC(=O)/C(C(N)=NCc1ccco1)=C(/O)c1ccccc1,1.1,0.73,24.3,100.5,-24.3,-0.1,nt
CCOc1ccc(C(=O)N/N=C(/C)C2C(=O)c3ccccc3C2=O)cc1,-0.7,1.28,7.1,96.5,-7.1,0.8,nt
CCn1ncc(Br)c1C(=O)Nc1cccc(F)c1,13.3*,1.12,-22.5,92.5,22.5,-0.1,2.4
CCC(C)NS(=O)(=O)c1ccc(NC(=O)c2cccs2)cc1 (centres undefined),-2.0,0.98,1.6,99.9,-1.6,0.7,nt
N#C/C(=C\c1ccc(OC(F)F)cc1)C(=O)N1CCCCC1,14.8*,nt,nt,nt,nt,nt,0.3
Cc1nc(-c2ccccc2)sc1-c1ccnn1C,17.5*,6.42*,141.0*,141.1*,-141.0,0.0,4.9
CS(=O)(=O)N(CC(=O)Nc1ccc2c(c1)OCO2)c1ccccc1,-1.6,1.21,-5.9,98.1,5.9,-0.3,nt
SMILES,Wee1 degr inh,NF-kB neuron act,APP 5'UTR act,STAT1 act,APP transl inh,Hsp70 activator,Wee1 degr conf
CCCCOc1ccc(CNC(=O)NS(=O)(=O)c2ccc(OCC)cc2)cc1,12.6*,1.14,-5.9,89.7,5.9,-0.1,2.9
CCOc1ccc(CC(=O)NNC(=S)NC)cc1,13.8*,nt,nt,nt,nt,nt,-2.8
CCSc1nnc(NC(=O)Cn2cnc3c2c(=O)n(C)c(=O)n3C)s1,-2.9,1,24.1,108.0,-24.1,-0.2,nt
Cc1sc(N/N=C/c2cccnc2)nc1-c1ccccc1,7.9,1.45,13.7,99.8,-13.7,1.0,nt
COc1cc(C2Nc3cc(Cl)c(S(N)(=O)=O)cc3S(=O)(=O)N2)cc(OC)c1OC (centres undefined),11.6*,1,-4.7,104.4,4.7,0.4,-1.0
CC(C)(C)c1csc(NC(=O)Cc2cccs2)n1,-2.5,1.08,11.8,109.4,-11.8,-0.1,nt
CN(C)c1ccc(P(=O)(Nc2ccccc2)N2CCOCC2)c(NC(=O)c2cccs2)c1 (centres undefined),3.0,1,14.0,102.2,-14.0,0.4,nt
COc1ccc(C2=NN(C(=O)CN3CCCCC3)C(c3ccc(OC)cc3)C2)cc1 (centres undefined),13.3*,nt,nt,nt,nt,nt,2.6
CCc1cccc2c1NC(=O)C2(O)CC(=O)c1cccs1 (centres undefined),-0.9,1,20.5,95.4,-20.5,0.6,nt
Cc1csc2nc(CSc3nncn3-c3ccccc3)c(Br)n12,-3.6,0.98,-1.5,92.6,1.5,0.5,nt
Cn1c(=O)c2c(ncn2Cc2ccccc2)n(C)c1=O,-1.0,0.92,1.9,96.2,-1.9,-0.2,nt
CSc1ccc(Cl)c(C(=O)Nc2nccs2)c1,-0.9,nt,nt,nt,nt,nt,nt
COC(=O)C1=C(N)Oc2cc(C)n(CC3CCCO3)c(=O)c2C1c1ccccc1 (centres undefined),-0.1,0.89,-20.3,104.5,20.3,0.0,nt
CCS(=O)(=O)Nc1cccc(-c2nc3cccnc3s2)c1,12.2*,nt,nt,nt,nt,nt,0.5
COCCNC(=O)C(OC(=O)c1cccs1)c1ccccc1 (centres undefined),-1.6,0.97,12.6,99.3,-12.6,-0.3,nt
C=C(C)CNC(=S)N/N=C/c1c(F)cccc1F,14.3*,1.38,-0.3,95.0,0.3,0.0,0.4
COc1ccc(N2CCC(CNC(=S)Nc3cccc(C)c3)C2)cc1 (centres undefined),11.1*,1.11,-11.9,96.1,11.9,-0.3,0.2
COc1ccc(NC(=S)Nc2ccccc2)cc1,-3.0,nt,nt,nt,nt,nt,nt
O=S(=O)(c1cccs1)N1CCN(c2ccc(O)cc2)CC1,22.9*,nt,nt,nt,nt,nt,-2.4
Cc1cc(NC(=O)COC(=O)c2ccc(S(=O)(=O)N3CCCC3)cc2)no1,-1.7,1,8.3,94.2,-8.3,-0.3,nt
CC(C)c1nnc(SCC(=O)NCc2ccc3c(c2)OCO3)n1C,11.9*,1.11,6.4,102.6,-6.4,-0.2,-0.5
